Test results reported in ChEMBL document CHEMBL1201862, “PubChem BioAssay data set” (2004).
About 3,200 (5.6%) of roughly 57,000 […] were called active. Rule as the data show it: active = GI50 up to about 1.1 µM and inactive = higher. Not all results are given here. Results with a measured potency or affinity are listed apart.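 Following 48 hours of exposure in 96-well plates, responses at five concentrations were used to interpolate endpoints linearly. The concentration for 50% growth inhibition is given as GI50.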

test system: SF-268; assay: NCI tumour cell line growth inhibition, 48 h

Substance | GI50 [µM]
[Bis(aminomethyl)ethylmethylsilane]tetrachloroplatinum(IV), CHEMBL2146192 | 2.43
[Bis(aminomethyl)tetramethylenesilane]tetrachloropaltinum(IV), CHEMBL2146189 | 3.52
[Bis(aminomethyl)dimethylsilane]tetrachloroplatinum(IV), CHEMBL2146190 | 2.74
[Bis(aminomethyl)diethylsilane]tetrachloroplatinum(IV), CHEMBL2146203 | 1.57
[Bis(aminomethyl)tetramethylenesilane]dichloropaltinum(II), CHEMBL2146205 | 21.8
[Bis(aminomethyl)dimethylsilane]dichloroplatinum (II), CHEMBL2146201 | 8.81
cis-Bis[[(trimethylsilyl)methyl]amino]tetrachloroplatinum(IV), CHEMBL2146191 | 13.6
mu-(1,7-nanodiamine-N,N')bis-(cis-aminedichloroplatimum (II)), CHEMBL2146215 | 8.97
CISPLATIN, CHEMBL11359 | 0.745
[Bis(aminomethyl)pentamethylenesilane]dichloropaltinum(II), CHEMBL2146202 | 3.46
[Bis(aminomethyl)pentamethylenesilane]tetrachloropaltinum(IV), CHEMBL2146204 | 3.59
